This is an account of results in PubChem BioAssay (NCATS).

The structures appear in SMILES notation. Values without a mark were called inactive. Results filed as inconclusive are left out. The source made the active and inactive calls. Cut-off read from the data, not from the text of the source, unless noted: active = potency below about 10 µM; inactive = the rest. A value given as a limit tells only on which side of the number the result lay.

Sequence of Lysosomal acid glucosylceramidase (Homo sapiens) (P04062 whole entry, looked up): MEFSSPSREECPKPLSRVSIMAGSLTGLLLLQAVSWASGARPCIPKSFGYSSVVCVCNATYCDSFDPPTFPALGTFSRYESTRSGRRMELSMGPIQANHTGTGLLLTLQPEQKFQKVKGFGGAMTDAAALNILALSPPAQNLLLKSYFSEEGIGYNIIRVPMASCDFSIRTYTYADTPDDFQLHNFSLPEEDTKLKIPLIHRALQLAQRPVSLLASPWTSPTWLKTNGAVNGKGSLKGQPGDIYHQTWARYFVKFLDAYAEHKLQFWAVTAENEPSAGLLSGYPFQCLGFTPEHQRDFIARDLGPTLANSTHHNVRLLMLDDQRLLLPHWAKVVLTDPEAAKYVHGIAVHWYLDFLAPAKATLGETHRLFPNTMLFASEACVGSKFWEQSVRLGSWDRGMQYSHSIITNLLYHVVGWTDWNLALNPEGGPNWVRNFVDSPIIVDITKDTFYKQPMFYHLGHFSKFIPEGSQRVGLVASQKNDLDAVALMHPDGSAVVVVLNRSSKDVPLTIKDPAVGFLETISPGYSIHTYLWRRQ

The first assay addresses Lysosomal acid glucosylceramidase (Homo sapiens) (UniProt P04062). Briefly: Glucocerebrosidase-p2 (AID 348). Note: potency is the fitted concentration of half-maximal effect. Particulars: purified GBA, blue fluorogenic substrate, 40 min. An outline of the steps:
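Normal human glucocerebrosidase (0.2 nM) with blue fluorogenic substrate (80 uM final) in citrate/phosphate pH 5.9 with 10mM sodium taurocholate, 0.01% tween-20; 40 min RT, NaOH/glycine stop; fluorescence Ex 365/Em 440; AC50 from a titration from 0.6 nM upwards.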
Regarding `COCCn1c(=O)c(-c2ccc(Cl)cc2)nc2cnc(OCc3ccccc3)nc21`, the Potency is > 11.4 µM.

With `CN1CCN(c2ncncc2-c2ccccc2C(F)(F)F)CC1`, the Potency was > 11.4 µM. Consider `O=c1c(-c2ccccc2)nc2cnc(N3CCNCC3)nc2n1-c1ccccc1`, for which the Potency was > 11.4 µM.

As to `Cc1ccccc1-c1nccc(Nc2ccc(F)cc2)n1`, the Potency was > 11.4 µM. Same read-out and setting: for `COCCn1c(=O)c(-c2ccc(Cl)cc2)nc2cnc(OC)nc21` the value was > 11.4 µM; for `Cc1nc2cnc(N3CCNCC3)nc2n(CCc2ccccc2)c1=O`, > 11.4 µM. On the same count and under the same terms, the value for `CN1CCN(c2ncnc3ccc(-c4ccccc4C#N)cc23)CC1` was > 11.4 µM; that for `CN1CCN(c2ncc3nc(CCc4ccccc4)c(=O)n(Cc4ccc(F)cc4)c3n2)CC1` was > 11.4 µM. Same read-out and setting: for `N#CCCn1c(=O)c(-c2ccc(Cl)cc2)nc2cnc(OCc3ccccc3)nc21` the value was > 11.4 µM.

Take `COc1ccc(Oc2ncc3nc(-c4cccs4)c(=O)n(CCC#N)c3n2)cc1`: the Potency is > 11.4 µM. On the same count and under the same terms, for `O=c1cnc2cnc(N3CCNCC3)nc2n1Cc1cccs1` the value was > 11.4 µM.

In the case of `COc1ccc(CNc2ncnc3ccc(-c4ccccc4OC)cc23)c(OC)c1`, the Potency was > 11.4 µM. Same read-out and setting: for `Clc1ccccc1-c1nc(N2CCNCC2)c2ccccc2n1` the value was > 11.4 µM. Still for that read-out and setting: for `COCCn1c(=O)c(CCc2ccccc2)nc2cnc(N3CCN(C)CC3)nc21` the value was > 11.4 µM; for `O=c1c(-c2cccs2)nc2cnc(N3CCNCC3)nc2n1CCc1ccccc1`, > 11.4 µM; for `CN1CCN(c2ncc3nc(-c4cc(F)cc(F)c4)c(=O)n(-c4ccccc4)c3n2)CC1`, > 11.4 µM. Same read-out and setting: the value for `O=c1c(-c2ccc(Cl)cc2)nc2cnc(Oc3ccccc3)nc2n1C1CC1` was > 11.4 µM.

For `COc1cccc(-c2nc(N3CCN(C)CC3)c3ccccc3n2)c1`, the Potency was > 11.4 µM. For the compound `COCCn1c(=O)c(-c2cn(C)c3ccccc23)nc2cnc(N3CCNCC3)nc21`, the Potency is > 11.4 µM. Same read-out and setting: for `CN1CCN(c2ncc3nc(-c4ccccc4)c(=O)n(-c4ccccc4)c3n2)CC1` the value was > 11.4 µM; for `COc1ccc(-n2c(=O)cnc3cnc(N4CCNCC4)nc32)cc1`, > 11.4 µM; for `O=C(c1cc(C(F)(F)F)cc(C(F)(F)F)c1)N1CCC2(CC1)CCN(c1ccncc1)CC2`, > 11.4 µM. Turning to `O=c1cnc2cnc(N3CCNCC3)nc2n1Cc1ccc(F)cc1`, the Potency is > 11.4 µM. Regarding `Cc1noc(C)c1-c1nc(N2CCNCC2)c2ccccc2n1`, the Potency is > 11.4 µM. On the same count and under the same terms, for `CN(C)c1ccc(-c2nccc(NCCN3CCOCC3)n2)cc1` the value was > 11.4 µM; for `COCCn1c(=O)c(-c2ccc(OC)cc2)nc2cnc(N3CCNCC3)nc21`, > 11.4 µM.

As to `O=C(c1cc(C(F)(F)F)cc(C(F)(F)F)c1)N1CCC2(CC1)CCN(c1ccccn1)CC2`, the Potency is 10.2 µM. With `O=C(Nc1cccc(F)c1)N1CCCC2(CCNCC2)C1`, the Potency was > 11.4 µM. Regarding `Cc1ccccc1-c1nc(N2CCN(C)CC2)c2ccccc2n1`, the Potency was > 11.4 µM. Turning to `COc1ccc(-n2c(=O)c(-c3ccccc3)nc3cnc(N4CCNCC4)nc32)cc1`, the Potency was > 11.4 µM. The same measure, in the same setting: the value for `COc1ccc(-c2nc3cnc(N4CCNCC4)nc3n(-c3ccccc3)c2=O)cc1` was > 11.4 µM. On the same count and under the same terms, for `O=C(c1ccco1)N1CCC[C@@]2(CCN(c3ccncc3)C2)C1` the value was > 11.4 µM. The same measure, in the same setting: for `COc1ccc(Oc2ncc3nc(-c4ccccc4)c(=O)n(C4CC4)c3n2)cc1` the value was > 11.4 µM.

System in another assay: not listed separately
Briefly: AP1 Signaling Pathway (AID 357; active = well fitted curve in either direction with a large enough effect, not every such curve was filed as active;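 note: ME-180 reporter cells stimulated with EGF at its EC50 level; % is set by controls: 0 for no effect and ±100 for the full control effect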). Conditions: ME-180 (cervical carcinoma) AP-1-bla reporter, EGF-induced, beta-lactamase ratio, 5 h; at 7.69 µM (top of the series) unless noted. An outline of the steps:
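Beta-lactamase reporter under AP-1 response element, ME-180 background. Stimulus: EC50 EGF. Compound exposure 5 h, 37 °C. Detection: CCF4, 2.5 h RT, 460/530 nm. Values: AC50 from titration.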
Consider `COCCn1c(=O)c(-c2ccc(Cl)cc2)nc2cnc(OCc3ccccc3)nc21`, for which the activity change, negative = inhibition is -14.1%. Take `CN1CCN(c2ncncc2-c2ccccc2C(F)(F)F)CC1`: the activity change, negative = inhibition is 1.62%. Take `Cc1ccccc1-c1nccc(Nc2ccc(F)cc2)n1`: the activity change, negative = inhibition is -8.14%. Still for that read-out and setting: for `COCCn1c(=O)c(-c2ccc(Cl)cc2)nc2cnc(OC)nc21` the value was 5.96%; for `Cc1nc2cnc(N3CCNCC3)nc2n(CCc2ccccc2)c1=O`, -1.97%; for `CN1CCN(c2ncnc3ccc(-c4ccccc4C#N)cc23)CC1`, 15.1%. The same measure, in the same setting: the value for `CN1CCN(c2ncc3nc(CCc4ccccc4)c(=O)n(Cc4ccc(F)cc4)c3n2)CC1` was 4.85%; that for `COc1ccc(Oc2ncc3nc(-c4cccs4)c(=O)n(CCC#N)c3n2)cc1` was -1.5%. The same measure, in the same setting: the value for `COc1ccc(Oc2ncc3nc(CCc4ccccc4)c(=O)n(C[C@H]4CCCO4)c3n2)cc1` was -25.6%.

`O=c1cnc2cnc(N3CCNCC3)nc2n1Cc1cccs1`: the activity change, negative = inhibition was -4.82%. As for `COc1ccc(CNc2ncnc3ccc(-c4ccccc4OC)cc23)c(OC)c1`, the activity change, negative = inhibition was -4.21%.

Take `Clc1ccccc1-c1nc(N2CCNCC2)c2ccccc2n1`: the activity change, negative = inhibition was -2.1%. With `COCCn1c(=O)c(CCc2ccccc2)nc2cnc(N3CCN(C)CC3)nc21`, the activity change, negative = inhibition was 2.87%. Take `O=c1c(-c2cccs2)nc2cnc(N3CCNCC3)nc2n1CCc1ccccc1`: the activity change, negative = inhibition is 82.5% [activator] (active).

Consider `COc1cccc(Cn2c(=O)c(C)nc3cnc(N4CCNCC4)nc32)c1`, for which the activity change, negative = inhibition was 4.85%. In the case of `O=c1c(-c2ccc(Cl)cc2)nc2cnc(Oc3ccccc3)nc2n1C1CC1`, the activity change, negative = inhibition was -21%. Same read-out and setting: the value for `COc1cccc(-c2nc(N3CCN(C)CC3)c3ccccc3n2)c1` was 11.5%. On the same count and under the same terms, for `COCCn1c(=O)c(-c2cn(C)c3ccccc23)nc2cnc(N3CCNCC3)nc21` the value was 16%.

Consider `COc1ccc(-n2c(=O)cnc3cnc(N4CCNCC4)nc32)cc1`, for which the activity change, negative = inhibition is -7.32%. On the same count and under the same terms, for `O=C(c1cc(C(F)(F)F)cc(C(F)(F)F)c1)N1CCC2(CC1)CCN(c1ccncc1)CC2` the value was 24.2%.

`O=c1cnc2cnc(N3CCNCC3)nc2n1Cc1ccc(F)cc1`: the activity change, negative = inhibition is -15.8%. The same measure, in the same setting: the value for `Cc1noc(C)c1-c1nc(N2CCNCC2)c2ccccc2n1` was 18.5%; that for `CN(C)c1ccc(-c2nccc(NCCN3CCOCC3)n2)cc1` was -7.61%; that for `O=C(c1cc(C(F)(F)F)cc(C(F)(F)F)c1)N1CCC2(CC1)CCN(c1ccccn1)CC2` was -6.99%. On the same count and under the same terms, for `O=C(Nc1cccc(F)c1)N1CCCC2(CCNCC2)C1` the value was -6.17%. On the same count and under the same terms, for `Cc1ccccc1-c1nc(N2CCN(C)CC2)c2ccccc2n1` the value was 5.49%; for `Cn1c(=O)c(CCc2ccccc2)nc2cnc(OCc3ccccc3)nc21`, -26%.

`O=C(c1ccco1)N1CCC[C@@]2(CCN(c3ccncc3)C2)C1`: the activity change, negative = inhibition was 0.424%. The same measure, in the same setting: the value for `COc1ccc(Oc2ncc3nc(-c4ccccc4)c(=O)n(C4CC4)c3n2)cc1` was -15.8%.
